From paper PMC4336329 (PLoS ONE, 2015)
The whole screen tested about 310,000 compounds, of which about 14,000 (4.5%) showed an effect of 50% or more. The effect is printed as a negative number. The sample holds strong results, similar compounds and a random draw of the others, so the mix is not that of the screen.

Target: human ether-à-go-go-related gene (hERG) potassium channel (human, UniProt Q12809)
Test: primary screen, population patch clamp on CHO cells stably expressing hERG; higher = less effect of the substance
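Note: peak tail current of the secondary pulse compared with the same well before compound.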

Sequence of human ether-à-go-go-related gene (hERG) potassium channel (Q12809 whole entry, looked up): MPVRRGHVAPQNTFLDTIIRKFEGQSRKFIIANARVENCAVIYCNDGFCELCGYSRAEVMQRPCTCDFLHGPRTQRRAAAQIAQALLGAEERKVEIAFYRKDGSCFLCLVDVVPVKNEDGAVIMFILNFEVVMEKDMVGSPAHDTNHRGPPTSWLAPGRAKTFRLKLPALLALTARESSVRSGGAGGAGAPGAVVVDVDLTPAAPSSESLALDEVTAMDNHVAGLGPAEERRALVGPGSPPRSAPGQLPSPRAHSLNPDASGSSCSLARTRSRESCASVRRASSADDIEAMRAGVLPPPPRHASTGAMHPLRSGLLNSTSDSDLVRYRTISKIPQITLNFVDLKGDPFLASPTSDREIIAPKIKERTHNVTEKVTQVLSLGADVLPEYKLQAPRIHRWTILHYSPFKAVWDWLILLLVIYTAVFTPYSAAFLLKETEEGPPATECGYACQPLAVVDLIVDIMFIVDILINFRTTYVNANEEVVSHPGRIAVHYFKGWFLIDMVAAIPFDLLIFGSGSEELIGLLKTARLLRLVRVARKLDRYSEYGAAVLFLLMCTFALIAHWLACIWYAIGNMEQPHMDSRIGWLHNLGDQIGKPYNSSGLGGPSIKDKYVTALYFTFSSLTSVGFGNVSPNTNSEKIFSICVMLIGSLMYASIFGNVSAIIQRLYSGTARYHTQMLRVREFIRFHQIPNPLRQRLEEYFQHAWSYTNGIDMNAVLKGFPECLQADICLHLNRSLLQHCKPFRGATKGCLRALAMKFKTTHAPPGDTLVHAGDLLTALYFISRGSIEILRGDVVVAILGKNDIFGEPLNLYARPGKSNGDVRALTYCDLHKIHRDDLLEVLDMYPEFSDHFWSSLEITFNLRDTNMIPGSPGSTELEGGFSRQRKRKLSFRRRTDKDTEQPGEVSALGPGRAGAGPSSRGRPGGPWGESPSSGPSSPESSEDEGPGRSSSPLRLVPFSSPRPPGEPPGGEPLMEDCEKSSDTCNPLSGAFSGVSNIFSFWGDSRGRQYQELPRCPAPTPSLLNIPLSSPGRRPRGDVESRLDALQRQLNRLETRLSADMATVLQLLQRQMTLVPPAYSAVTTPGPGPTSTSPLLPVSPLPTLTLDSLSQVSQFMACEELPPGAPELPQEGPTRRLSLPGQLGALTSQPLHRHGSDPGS

Row | Structure (SMILES) | hERG current change (%, negative = inhibition) at 10uM [%]
1 | N#CC1=C(SCc2ccccc2)NC(=O)C(C#N)C12CCCC2 (stereo not shown) | 1.97
2 | COc1cccc(CN(CC(=O)NCc2ccc(F)cc2)C(=O)c2ccco2)c1 | -39.2
3 | Cc1cc(Cn2nc(C(=O)NCc3cccc(C(F)(F)F)c3)cc2-c2ccccc2)on1 | -57
4 | CCN(CC)C(=S)SCC(=O)Nc1ccc(S(N)(=O)=O)cc1 | 3.17
5 | O=C(CN1CCN(S(=O)(=O)c2ccccc2)CC1)NC1CC1 | 15.3
6 | Cn1c(=O)c2c(nc(CN3CCN(C(=O)c4ccco4)CC3)n2CCc2ccccc2)n(C)c1=O | -66.3
7 | CCOC(=O)C1CCCN(C(=O)c2sc3nc(C)nc(N4CCOCC4)c3c2C)C1 (stereo not shown) | -3.42
8 | CCOc1ccccc1C(=O)NCCCN1CCN(CCCNC(=O)c2ccccc2OCC)CC1 | -53.3
9 | COc1ccc(N(CC(=O)Nc2ccccc2C(=O)N2CCCC2)S(=O)(=O)c2ccccc2)cc1 | -51.8
10 | O=C(CCN1CCOCC1)N1CCCC(Nc2ccc(F)cc2)C1 (stereo not shown) | 13.7
11 | O=P(C(c1ccc2c(c1)OCO2)N1CCOCC1)(N1CCOCC1)N1CCOCC1 (stereo not shown) | 4.64
12 | Cc1cc(C(=O)CN2CCC(C)CC2)c(C)n1-c1ccccc1F | -5.74
13 | C(=N\Nc1nc(-c2ccccc2)cs1)/c1cccnc1 | -59.5
14 | CC(=O)Nc1ccc(/C=C(\C#N)C(=O)NC2CCCCC2)cc1 | 11.2
15 | C/C(N)=C(/C#N)C(=O)CSc1nc2cc(Cl)ccc2c(=O)n1Cc1ccco1 | 16.8
16 | CCC1C2CC3C4N(C)c5ccccc5C45CC(C2C5O)N3[C@@H]1O (stereo partly shown) | -28.5
17 | COCCCNCC#CCOc1ccc(OC)cc1.O=C(O)C(=O)O | 0.922
18 | CCCN1C2CCCC1CC(NC(=O)c1cccc([N+](=O)[O-])c1)C2 (stereo not shown) | -36.8
19 | Cc1ccc(Oc2nc(CN3CCOCC3)nc3sc4c(c23)CCC(C)C4)cc1C (stereo not shown) | 7.99
20 | Cc1sc2ncnc(NCC(C)(C)N3CCOCC3)c2c1C | -71.7
21 | CCOC(=O)c1c(N)sc2c1CCN(CCc1ccccc1)C2 | -28.6
22 | O=C(CCCCCN1C(=O)c2ccccc2C1=O)Nc1ccc(S(=O)(=O)N2CCCCC2)cc1 | -46.6
23 | CC(c1nnnn1C(C)(C)C)N(Cc1cccnc1)Cc1ccccc1Cl (stereo not shown) | -52.3
24 | Cc1cccc(Nc2nnc(SCC(=O)NCc3cccs3)s2)c1 | 21.9

Row | Structure (SMILES) | hERG current change (%, negative = inhibition) at 10uM [%]
25 | NC(=O)CCn1c(C(=O)c2cc(Cl)c(N)c(Cl)c2)c2ccccc2[n+]1[O-] | 17.9
26 | NC(=O)[C@H]1CC2(CC(c3cccc(NC(=O)CC(c4ccccc4)c4ccccc4)c3)=NO2)CN1C(=O)C(c1ccccc1)c1ccccc1 (stereo partly shown) | 8.82
27 | CC12CCC(=O)N1C(C(=O)NCc1ccc(Cl)cc1Cl)CS2 (stereo not shown) | -0.564
28 | O=C(N/C(=C/c1ccco1)C(=O)N1CCCC1)c1cccs1 | -0.326
29 | O=C(COC(=O)CNC(=O)c1sc2ccccc2c1Cl)Nc1cc(Cl)cc(Cl)c1 | -54.7
30 | CC(=O)OCC[C@H](NS(=O)(=O)OCC(Cl)(Cl)Cl)c1ccccc1 | 1.61
31 | CN(C(=O)CSc1nnc(-c2ccc(Cl)cc2)n1CC1CCCO1)C1CCS(=O)(=O)C1 (stereo not shown) | -0.671
32 | CC1CCN(c2nc3ccccc3n2CC(=O)c2ccccc2)CC1 | 56
33 | COc1cc2c(cc1OC)C(c1ccccc1)CC2=O (stereo not shown) | 7.03
34 | O=C(NC(Nc1nc2ccc([N+](=O)[O-])cc2s1)(C(F)(F)F)C(F)(F)F)c1ccccc1Cl | -23.1
35 | Cc1c(C)c2ccc(OCC(=O)NCCCn3ccnc3)c(C)c2oc1=O | -32.7
36 | C/C(=N\NC(=O)c1cc2ccccc2cc1O)c1ccccn1 | -3.94
37 | Cl.OC(COc1ccc(Cl)c2ccccc12)CN1CCN(c2ccccn2)CC1 (stereo not shown) | -21.9
38 | CCCn1nnc(NC(=O)c2ccc(-c3cc(Cl)ccc3Cl)o2)n1 | 6.96
39 | COc1ccccc1NC(=O)CN(Cc1ccco1)C(=O)c1ccc(Cl)nc1 | -28.4
40 | COc1cc(NC(=O)NCC2CCN(Cc3ccc(C)cc3)CC2)cc(OC)c1OC | -0.392
41 | O=C(COC(=O)c1ccc2c(c1)S(=O)(=O)N=C1CCCCCN12)NCCc1ccc(F)cc1 | -3.75
42 | O=C(CCCCCN1C(=O)[C@@H]2Cc3ccccc3CN2C1=O)Nc1cccc(F)c1 | -67.9
43 | CSc1nnc(NC(=O)c2ccc(C)c(S(=O)(=O)N3CCOCC3)c2)s1 | 0.594
44 | O=C(Nc1cccc(F)c1)c1ccc2ncsc2c1 | 9.49
45 | COc1cccc(N2CCN(C(=O)C3CCCN(S(=O)(=O)c4cnc[nH]4)C3)CC2)c1 (stereo not shown) | 17.4
46 | Cc1ccc(S(=O)(=O)N(CCCO)Cc2cc3c(C)ccc(C)c3[nH]c2=O)cc1 | -45.9
47 | O=C(Nc1cccc(-c2nc3ncccc3o2)c1)c1ccccc1 | -9.36
48 | CCn1c(SCC(=O)N=Nc2c(O)[nH]c3ccccc23)nc2ccccc21 | -11.9

Row | Structure (SMILES) | hERG current change (%, negative = inhibition) at 10uM [%]
49 | CC(OC(=O)c1cccc(-n2cnnn2)c1)C(=O)Nc1cccc(Cl)c1 (stereo not shown) | -2.88
50 | CN(C)c1ccc(CNn2cnnc2SCc2ccc(F)cc2)cc1 | -9.48
51 | Cc1c(CN(C)C(=O)c2ccc(Br)o2)cnn1C | -7.89
52 | COC(CNC(=O)[C@H](CSCc1ccccc1)N1Cc2ccccc2C1=O)OC | -3.49
53 | COc1ccccc1OCCSc1ncnc2nc[nH]c12 | 4.63
54 | Cc1cccn2c(=O)c3cc(C(=O)NCc4ccco4)c(=N)n(CCc4ccccc4)c3nc12 | -76.5
55 | COC(=O)c1ccccc1N/C=C/C(=O)c1ccc(Br)cc1 | 16.1
56 | O=C(Cc1ccc(Cl)cc1)Nc1cccc(S(=O)(=O)Nc2ccccc2F)c1 | 11.9
57 | CC(C)CCN1CCN(Cc2cccn2-c2ccc(Cl)cn2)CC1CCO (stereo not shown) | -64.8
58 | CC(=O)N1CCN(C(=O)COC(=O)COc2ccc(C#N)cc2)CC1 | 4.54
59 | CCn1c(C2CCN(S(=O)(=O)c3ccc(OC)cc3)CC2)n[nH]c1=S | -18
60 | CCOC(=O)N1CCN(C(=O)C2CCCN(S(=O)(=O)c3ccc(OCC)cc3)C2)CC1 (stereo not shown) | -46.2
61 | c1ccc(-c2nnc(-c3ccncc3)nc2-c2ccccc2)cc1 | -24.5
62 | COCCNC(=O)c1ccc(C)c(NC(=O)C2=C(C)OCCS2)c1 | 21.1
63 | CCOC(=O)C1(Cc2ccc(OC)cc2)CCN(C(=O)c2cncs2)CC1 | -17.6
64 | Cc1cccc2c(C(=O)Nn3cnnc3)cc(-c3ccccc3Cl)nc12 | 25.8
65 | O=C(CSc1nnc2scc(-c3ccccc3)n12)NCc1ccc2c(c1)OCO2 | -21.1
66 | Cc1oc(-c2ccccc2F)nc1CN1CCC(C(=O)NCc2cccnc2)CC1 | -26.7
67 | CC(C)n1cnc2cc(NCc3ccccc3O)ccc21 | 3.94
68 | Cc1cc(Br)ccc1NC(=O)CN(C)C(=O)C1CSC2(C)CCC(=O)N12 (stereo not shown) | 11.5
69 | Cc1c(C(=O)N2CCN(c3ccccc3)CC2)sc2ncnc(N3CCC(C)CC3)c12 | -29.9
70 | O=C(NN1C(=O)c2ccccc2C1=O)c1ccncc1 | 10.4
71 | Cc1cc(NC(=O)c2ccc(N3C(=O)C4C5C=CC(C5)C4C3=O)cc2)no1 (stereo not shown) | 8.53
72 | O=C(CN1CCCC1)Nc1ccc(S(=O)(=O)N2CCCCC2)cc1 | 4.2

Row | Structure (SMILES) | hERG current change (%, negative = inhibition) at 10uM [%]
73 | CSc1nc(N2CCN(C)CC2)c2ccccc2n1 | -49.1
74 | Cc1ccc(NC(=O)CSc2nc(=O)cc(N)n2-c2ccccc2)cc1 | 20.3
75 | O=C(NCc1ccccn1)c1cc(S(=O)(=O)N2CCCCC2)ccc1Cl | 3.78
76 | N#Cc1ccc(OCC(O)CN2CCN(c3ncc(C(F)(F)F)cc3Cl)CC2)cc1 (stereo not shown) | -74.6
77 | CC(=O)Nc1ccc(S(=O)(=O)N(CCCN2CCOCC2)Cc2cccs2)cc1.O=C(O)C(=O)O | -20.9
78 | Cc1nc(C)c(C(=O)NNS(=O)(=O)c2ccccc2)s1 | 8.26
79 | COc1ccc(CN2C[C@H](C)[C@@H](CC(=O)NCc3ccccc3)C2=O)cc1 | -10.7
80 | COc1ccc(CCC(=O)N2CC(C)OC(C)C2)cc1 (stereo not shown) | 5.02
81 | O=C(c1ccco1)N1CCN(C(=S)Nc2cc(F)cc(F)c2)CC1 | -16.5
82 | COc1ccccc1NC(=O)COc1ccc(/C=N/NS(=O)(=O)c2ccc(C)cc2)cc1 | 20.1
83 | Cc1cc(N2CCN(c3ccc([N+](=O)[O-])c4cccnc34)CC2)c2ccccc2n1 | -64.3
84 | CSc1nc(NCCCN(C)C)c2c3c(sc2n1)CN(C)CC3 | 1.56
85 | CCN1CCN(c2nc(N)c([N+](=O)[O-])c(Nc3cccc(C)c3)n2)CC1 | -45
86 | CC(C)(C)C1CCC(=NNC(=O)c2cc3c(s2)CCCC3)CC1 (stereo not shown) | 20.1
87 | CCOC(=O)[C@H]1[C@H]2COc3ccc(Cl)cc3[C@@H]2N2C(=O)c3cc(C)ccc3NC(=O)[C@@]12C | 5.63
88 | Fc1ccc(C(CCNCc2cccs2)c2ccco2)cc1 (stereo not shown) | -66.8
89 | CCC(=O)Nc1cccc(NC(=S)NC(=O)c2cccs2)c1 | 3.59
90 | CCCNC(=O)C(Cc1cccc(C#N)c1)NC(=O)c1ccc(C#N)cc1 (stereo not shown) | -55.9
91 | Cc1ncc(CN2CCN(Cc3ccccc3)C(CCO)C2)s1 (stereo not shown) | 1.08
92 | CCc1nn(CCCC(=O)NCc2ccc(C)cc2)c(=O)c2cc3occc3n12 | -8.1
93 | CCN1CCN(C(c2cccnc2)c2c(NC(=O)c3ccco3)sc(C)c2C)CC1 (stereo not shown) | -58.4
94 | COC(=O)c1cc(C(=O)N2CCN(C(=O)c3ccco3)CC2)cc([N+](=O)[O-])c1 | -66.7
